Results filed as inconclusive are left out. Calls of active or inactive are those of the source. The call rests on the fitted dose curve; in most records, active means well fitted cell-killing curve with a large enough effect; inconclusive means small, poorly fitted or top-dose-only effect, or effect the other way; inactive means no such curve, though single readings can be large or run the other way.
Potency means the concentration at half of the fitted maximal effect.

The nature of this experiment: Quantitative High-Throughput drug screen in 47 multiple myeloma cell lines against the NCATS MIPE library collection: OPM1_PLB cell viability assay (AID 1918989). Further: nearly all actives have a fitted effect of over 40% in size. As to conditions: CellTiter-Glo, 48 h; series mostly up to 45.8 µM; viability (% of control): at the top concentration. The source says: PI: Beverly A. Mock Ph.D.
Laboratory of Cancer Biology and Genetics,
Center for Cancer Research, National Cancer Institute,
National Institute of Health, Bethesda, Maryland
Drug resistance and disease progression are common in multiple myeloma (MM) patients, underscoring the need for new therapeutic combinations. […] We hypothesized that effective combinations would reduce MYC expression and enhance p16 activity. […] These preclinical data identify potentially useful drug combinations for evaluation in drug-resistant MM and reveal potential mechanisms of combined drug sensitivity.
Described herein is the primary MIPE qHTS used to cherrypick compounds. Validated compounds were then further tested for potential synergistic activiy.
[1] Peat TJ, Gaikwad SM, Dubois W, Gyabaah-Kessie N, Zhang S, Gorjifard S, Phyo Z, Andres M, Hughitt VK, Simpson RM, Miller MA, Girvin AT, Taylor A, Williams D, D'Antonio N, Zhang Y, Rajagopalan A, Flietner E, Wilson K, Zhang X, Shinn P, Klumpp-Thomas C, McKnight C, Itkin Z, Chen L, Kazandijian D, Zhang J, Michalowski AM, Simmons JK, Keats J, Thomas CJ, Mock BA. Drug combinations identified by high-throughput screening promote cell cycle transition and upregulate Smad pathways in myeloma. Cancer Lett. 2023 Aug 1;568:216284. doi: 10.1016/j.canlet.2023.216284. Epub 2023 Jun 24. PMID: 37356470; PMCID: PMC10408729.
SEQUENCE No. (e.g., 1, 2, 3, etc.); […] (e.g., Cells, Incubation, Reagent, etc.); VALUE and DESCRIPTION.
1; Cells; 5 uL; white, solid bottom 1536-well Greiner assay plate.
2; Compounds; 23 nL; Kalypsis pin tool (Wako USA) equipped with a 1536-well pin head to transfer to the assay plates.
3; Incubation; 48 hours; 37C incubation.
4; Reagent;5uL; CellTiter Glo (Promega).
5; Detector; 425V; Luminescence; Viewlux PerkinElmer.
NOTES (numbers refer to Sequence numbers above)
1. The cell-based screening methods employed in this study were like those previously published. Briefly, the corresponding myeloma cell lines were screened in 1,536-well plates with 500 cells, 5-uL per well for inhibition of cell viability (assessed by measuring ATP levels with CellTiterGlo).
2. NCATS MIPE 4.0 library of approved and investigational drugs were added using the Kalypsis pin tool. Wells treated with DMSO only for 100% viability and media only for 0% viability were used as controls.
3. The assay plates were covered and incubated for 48 hours in a 37C, 5% CO2 incubator with controlled humidity.
4. After 48 hours, CellTilter-GloTM luminescent substrate mix (Promega) reagent was added to the assay plate and plates we incubated for 5 min at room temperature.
5. Signal was measured as median relative luminescence units on a ViewLux (PerkinElmer) multiplate reader.
[1] Heske CM, Davis MI, Baumgart JT, Wilson K, Gormally MV, Chen L, Zhang X, Ceribelli M, Duveau DY, Guha R, Ferrer M, Arnaldez FI, Ji J, Tran HL, Zhang Y, Mendoza A, Helman LJ, Thomas CJ. Matrix Screen Identifies Synergistic Combination of PARP Inhibitors and Nicotinamide Phosphoribosyltransferase (NAMPT) Inhibitors in Ewing Sarcoma. Clin Cancer Res. 2017 Dec 1;23(23):7301-7311. doi: 10.1158/1078-0432.CCR-17-1121. Epub 2017 Sep 12. PMID: 28899971; PMCID: PMC6636827.
A general note: ATP-based viability assays read luminescence as a measure of living cells.
For `Cc1coc2c1C(=O)C(=O)c1c-2ccc2c(C)cccc12`, the Potency was 2.96 µM (active).
For the compound `COc1cc2c(cc1OC)[C@@H]1C(=O)c3ccc4c(c3O[C@@H]1CO2)C=CC(C)(C)O4`, the Potency was 10.5 µM (active).
In the case of `COc1ccc(C[C@@H](C)[C@@H](C)Cc2ccc(OC)c(OC)c2)cc1OC`, the Potency is 0.264 µM (active).
The same measure, in the same setting: the result for `CC(C)(C)c1nc2c3cc[nH]c(=O)c3c3cc(F)ccc3c2[nH]1` reads 0.743 µM (active); that for `C=C1C(=CC=C2CCC[C@]3(C)[C@@H]([C@H](C)CCCC(C)(C)O)CC[C@@H]23)C[C@@H](O)C[C@@H]1O`, 5.26 µM (active).
In the case of `C#Cc1cccc(Nc2ncnc3cc(OCCOC)c(OCCO)cc23)c1`, the Potency was 13.2 µM (active).
For `CC(=O)OCC(=O)[C@@]1(O)CC[C@H]2[C@@H]3CCC4=CC(=O)CC[C@]4(C)[C@@H]3C(=O)C[C@@]21C`, the “viability (% of control)” value is 137% (inactive).
For the compound `NC(=O)c1ncn([C@@H]2O[C@H](CO)[C@@H](O)[C@@H]2O)c1N`, the “viability (% of control)” value is 131% (inactive).
As to `CNC(=O)c1cccc(-c2ccc3c(N4CCOC[C@H]4C)nc(N4CCOC[C@H]4C)nc3n2)c1`, the Potency was 0.105 µM (active).
In the case of `O=C(O)C[C@H](O)C[C@H](O)C=Cc1c(C2CC2)nc2ccccc2c1-c1ccc(F)cc1`, the Potency is 2.64 µM (active).
As to `C=C(C)[C@@H]1CC[C@]2(C)CC[C@]3(C)[C@H](CC[C@@H]4[C@@]5(C)CC[C@H](O)C(C)(C)[C@H]5CC[C@]43C)[C@@H]12`, the “viability (% of control)” value is 124% (inactive).
Consider `Cn1cc(C[C@@H](N)C(=O)O)c2ccccc21`, for which the “viability (% of control)” value was 135% [at 23.2 µM] (inactive).
Consider `CCN1CCN(C(=O)N[C@H](C(=O)N[C@@H]2C(=O)N3C(C(=O)O)=C(CSc4nnnn4C)CS[C@@H]23)c2ccc(O)cc2)C(=O)C1=O`, for which the “viability (% of control)” value is 147% [at 15.3 µM] (inactive).
In the case of `CCOC(=O)[C@H](CCc1ccccc1)N[C@@H](C)C(=O)N1[C@@H](C(=O)O)C[C@H]2CCC[C@@H]21`, the Potency is 5.26 µM (active).
Same read-out and setting: the result for `COc1ccc([C@@H]2CNC(=O)C2)cc1OC1CCCC1` reads 8.33 µM (active); that for `COc1cc2c(cc1O)CCC1C2CC[C@@]2(C)C1CC[C@@H]2O` (stereo not given in full), 5.26 µM (active).
`CC[C@H](CC[C@@H](C)[C@H]1CC[C@H]2[C@@H]3CC=C4C[C@@H](O)CC[C@]4(C)[C@@H]3CC[C@]12C)C(C)C`: the “viability (% of control)” value is 127% (inactive).
Same read-out and setting: the figure for `OCc1ccccc1O[C@@H]1O[C@H](CO)[C@H](O)[C@H](O)[C@H]1O` is 160% (inactive).
As to `CCCCCN=C(N)NN=Cc1c[nH]c2ccc(OC)cc12`, the Potency is 11.8 µM (active).
As for `C[C@@H]1[C@H](C)CC[C@]2(C(=O)O)CC[C@]3(C)C(=CC[C@@H]4[C@@]5(C)C[C@@H](O)[C@H](O)[C@@](C)(CO)[C@H]5CC[C@]43C)[C@@H]12`, the “viability (% of control)” value was 125% (inactive).
On to `CN1CCc2c(c3ccccc3n2Cc2ccc(C(=O)NO)cc2)C1`, for which the Potency is 16.6 µM (active).
On to `Cn1cc(-c2ccc3ncc(Cc4ccc5ncccc5c4)n3n2)cn1`, for which the “viability (% of control)” value was 111% (inactive).
`C[C@H](NC(=O)Cc1cc(F)cc(F)c1)C(=O)N[C@H](C(=O)OC(C)(C)C)c1ccccc1`: the “viability (% of control)” value is 113% (inactive).
Regarding `CCOC(=O)N1CCN([N+]([O-])=NOc2ccc([N+](=O)[O-])cc2C#N)CC1`, the Potency was 0.418 µM (active).
For the compound `c1cncc(CN2CCC(n3ncc4c(N5CCOCC5)nc(-c5ccc6[nH]ccc6c5)nc43)CC2)c1`, the Potency is 2.64 µM (active).
As to `Nc1ccn(C2CO[C@H](CO)O2)c(=O)n1` (stereo not given in full), the “viability (% of control)” value is 134% (inactive).
Regarding `C=Cc1c(C)c2cc3nc(cc4[nH]c(cc5nc(cc1[nH]2)C(C)=C5CCC(=O)O)c(CCC(=O)OC)c4C)[C@@]1(C)C3=CC=C(C(=O)OC)[C@H]1C(=O)OC`, the Potency is 0.372 µM (active).
For `CCN(CC)CCNC(=O)c1c(C)[nH]c(C=C2C(=O)Nc3ccc(F)cc32)c1C`, the Potency is 1.52 µM (active).
With `COc1cc2ncnc(Nc3cccc(Br)c3)c2cc1OC`, the Potency is 7.43 µM (active).
Consider `COc1cccc2c1C(=O)c1c(O)c3c(c(O)c1C2=O)C[C@@](O)(C(=O)CO)C[C@@H]3O[C@H]1C[C@H](N)[C@H](OC2CCCCO2)[C@H](C)O1` (stereo not given in full), for which the Potency is 16.6 µM (active).
With `O=C1c2cccc(O)c2C(=O)c2c(O)cc(CO)cc21`, the “viability (% of control)” value is 95.4% (inactive).
In the case of `COc1ccc2c(c1OC)C(=O)OC2[C@H]1c2c(cc3c(c2OC)OCO3)CCN1C` (stereo not given in full), the Potency is 0.469 µM (active).
Consider `CCOC(=O)[C@@H](N)Cc1ccc(-c2cc(O[C@H](c3ccc(Cl)cc3-n3ccc(C)n3)C(F)(F)F)nc(N)n2)cc1`, for which the Potency is 23.5 µM (active).
On to `Cc1cnc(Nc2ccc(N3CCN(C)CC3)cc2)nc1Nc1cccc(S(=O)(=O)NC(C)(C)C)c1`, for which the Potency was 0.935 µM (active).
With `O=C(C=Cc1ccc(CN(CCO)CCc2c[nH]c3ccccc23)cc1)NO`, the Potency was 0.0662 µM (active).
Take `CCC[C@H]1C[C@H](C(=O)N[C@@H]([C@@H]2O[C@@H](SC)[C@@H](O)[C@@H](O)[C@@H]2O)[C@H](C)Cl)N(C)C1`: the “viability (% of control)” value is 130% (inactive).
Regarding `CC(=O)N1CCN(c2ccc(OCc3nn(C)c(C)c3-c3cccc4c(CCCOc5cccc6ccccc56)c(C(=O)O)n(Cc5cccnc5)c34)cc2)CC1`, the Potency was 0.469 µM (active).
Take `CC(=O)ON=C1C(c2c(O)[nH]c3cc(Br)ccc23)=Nc2ccccc21`: the Potency is 3.72 µM (active).
On to `CC(C)(O)[C@H]1CC[C@@](C)([C@H]2[C@@H](O)C[C@@]3(C)[C@@H]4C[C@H](O[C@@H]5O[C@H](CO)[C@@H](O)[C@H](O)[C@@H]5O)[C@H]5C(C)(C)[C@@H](O[C@@H]6OC[C@@H](O)[C@H](O)[C@@H]6O)CC[C@@]56C[C@@]46CC[C@]23C)O1`, for which the Potency is 16.6 µM (active).
Consider `COc1cc(O)c2c(c1)C1OC1C[C@H](O)[C@H](O)C(=O)C=CC[C@H](C)OC2=O` (stereo not given in full), for which the Potency is 5.26 µM (active).
